NR2F2 inh = NR2F2 transcriptional activity inhibitors, primary screen, cell-based, luciferase reporter, HEK293T, luminescence; AID 686940, 2013; 0.7% of 370,000 active; inhibition, % at 8.6 µM; HEK293T NGFI-A luciferase reporter; COUP transcription factor 2 (Homo sapiens), P24468;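 active = inhibition above a per-plate cutoff, mean inhibition of test wells between control levels plus 3 SD, cut at about 38% in these data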;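 note: cells cotransfected with COUP-TFII expression vector driving the NGFI-A reporter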
SRC2 inh = inhibition of GAL4-SRC2 driven luciferase reporter, primary screen, SRC2 inhibitor project, cell-based, luminescence; Nuclear receptor coactivator 2 (Homo sapiens), Q15596; HEK293 GAL4-SRC2 luciferase reporter; inhibition, % at 9 µM; 0.17% of 370,000 active;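 active = inhibition above the mean inhibition of all tested compounds plus 3 SD, set per campaign, cut at about 52% in these data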
Target sequence (Q15596 whole entry, looked up, the tested form may be a part): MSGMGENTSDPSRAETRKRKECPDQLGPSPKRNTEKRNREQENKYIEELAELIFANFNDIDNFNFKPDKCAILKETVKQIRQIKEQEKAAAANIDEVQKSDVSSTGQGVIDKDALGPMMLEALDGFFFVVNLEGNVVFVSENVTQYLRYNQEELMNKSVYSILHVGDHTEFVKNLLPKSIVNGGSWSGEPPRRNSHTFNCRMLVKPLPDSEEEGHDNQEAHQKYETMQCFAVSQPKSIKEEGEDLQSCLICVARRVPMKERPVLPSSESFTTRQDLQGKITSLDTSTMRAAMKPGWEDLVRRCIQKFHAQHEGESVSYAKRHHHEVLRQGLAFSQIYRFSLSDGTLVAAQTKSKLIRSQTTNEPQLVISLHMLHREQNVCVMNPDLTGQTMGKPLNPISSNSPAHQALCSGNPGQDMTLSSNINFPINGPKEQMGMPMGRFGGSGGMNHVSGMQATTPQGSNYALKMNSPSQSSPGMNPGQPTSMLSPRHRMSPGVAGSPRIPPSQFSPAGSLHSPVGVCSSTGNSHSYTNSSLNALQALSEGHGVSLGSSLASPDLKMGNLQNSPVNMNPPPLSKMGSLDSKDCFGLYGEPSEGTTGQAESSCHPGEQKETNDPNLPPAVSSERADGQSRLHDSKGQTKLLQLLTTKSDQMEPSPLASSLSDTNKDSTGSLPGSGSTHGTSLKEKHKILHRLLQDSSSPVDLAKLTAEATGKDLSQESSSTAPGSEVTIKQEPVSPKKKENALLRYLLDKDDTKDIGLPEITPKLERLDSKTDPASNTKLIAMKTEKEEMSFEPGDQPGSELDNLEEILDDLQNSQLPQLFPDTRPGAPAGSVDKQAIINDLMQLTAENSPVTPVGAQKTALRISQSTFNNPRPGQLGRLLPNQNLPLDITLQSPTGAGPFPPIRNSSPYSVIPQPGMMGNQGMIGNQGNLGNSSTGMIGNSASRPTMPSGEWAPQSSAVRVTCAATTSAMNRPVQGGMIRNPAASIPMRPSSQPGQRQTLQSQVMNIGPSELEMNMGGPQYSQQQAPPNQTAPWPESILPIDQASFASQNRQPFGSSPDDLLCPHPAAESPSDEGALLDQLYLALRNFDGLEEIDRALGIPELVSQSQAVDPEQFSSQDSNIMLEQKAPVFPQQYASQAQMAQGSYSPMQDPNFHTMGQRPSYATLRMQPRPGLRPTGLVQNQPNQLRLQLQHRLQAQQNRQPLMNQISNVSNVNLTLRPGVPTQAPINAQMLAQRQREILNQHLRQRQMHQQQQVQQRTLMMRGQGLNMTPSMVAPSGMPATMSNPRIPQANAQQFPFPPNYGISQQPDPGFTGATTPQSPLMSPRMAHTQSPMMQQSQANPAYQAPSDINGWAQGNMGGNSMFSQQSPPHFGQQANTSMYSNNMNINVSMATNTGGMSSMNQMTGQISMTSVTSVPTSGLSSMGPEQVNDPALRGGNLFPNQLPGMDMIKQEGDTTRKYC
LRH-1 inv ag = LRH-1 (NR5A2) inverse agonists, primary screen, cell-based, luminescence, HEK293T, StAR-luciferase reporter | LRH-1 transfected, 24 h | inhibition, % at 3.6 µM | 0.13% of 360,000 active | AID 602396, 2012;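 active = inhibition above the mean inhibition of all tested compounds plus 3 SD, cut at about 73% in these data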
SRC1 inh = SRC1 coactivator transcriptional activity inhibitors, primary screen, cell-based, luminescence. AID 588354, 2011. 0.12% of 360,000 active. inhibition, % at 3.6 µM. HEK293 GAL4-SRC1 luciferase reporter;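 active = inhibition above the campaign mean plus 3 SD, with each screening campaign given its own cutoff, cut at about 60% in these data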
Gli-Sufu block = Gli-Sufu pathway antagonists, primary screen, luciferase luminescence, Sufu-KO-LIGHT cells, uHTS; Sufu-KO-LIGHT fibroblasts, Gli luciferase reporter luminescence; inhibition, % at 5 µM; 0.74% of 340,000 active; AID 588413, 2011;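 active = inhibition above about 55%, limit read from the data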
NCOA3 inh = SRC3 coactivator transcriptional activity inhibitors, primary screen, cell-based, luminescence; 0.17% of 360,000 active; HEK293 GAL4-SRC3 luciferase reporter; AID 588352, 2011; Nuclear receptor coactivator 3 (Homo sapiens), Q9Y6Q9; inhibition, % at 3.6 µM;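 active = inhibition above a per-campaign cutoff, the mean of all compounds plus 3 SD, cut at about 60% in these data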;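 note: higher means less SRC3-driven luciferase light from the GAL4 reporter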
VP16 Luc counter = Gal4-VP16 luciferase reporter inhibitors, counter-screen for COUP-TFII antagonist project, cell-based, luminescence, HEK293. shares compounds with NR2F2 inh. inhibition, % at 8.5 µM. 25% of 2,500 active; in the data active = inhibition above about 13%
COUP-TFII conf = NR2F2 transcriptional activity inhibitors, confirmation, cell-based, luciferase reporter, HEK293, triplicate. inhibition, % at 8.5 µM. shares compounds with NR2F2 inh. 45% of 2,500 active. HEK293 NGFI-A luciferase reporter, luminescence;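 active = mean inhibition over three repeats above a set limit taken from the earlier primary screen, cut at about 38% in these data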
Numbers stand for hits; n = inactive; x = no result given. Sampled rows, rich in hits. Any-hit rate of the full collection: about 1.2%.

SMILES | NR2F2 inh | SRC2 inh | LRH-1 inv ag | SRC1 inh | Gli-Sufu block | NCOA3 inh | VP16 Luc counter | COUP-TFII conf
C=C(C)Cn1c(N2CCN(c3ccc(OC)cc3)CC2)nc2c1c(=O)n(C)c(=O)n2C | 41 | n | n | n | n | n | n | n
Cc1cc(C)n(Cc2ccc(NC(=O)c3ccc(COc4ccccc4Br)cc3)cc2)n1 | 63 | n | n | n | n | n | n | n
CCC(=O)NC(c1ccc(C)cc1)c1cc(Cl)c2cccnc2c1O (stereo not drawn) | x | x | n | n | n | n | x | x
Cc1nc(OCc2ccccc2)c2ccccc2n1 | n | n | n | n | n | n | x | x
CC(=O)c1cn(CC(=O)Nc2ccccc2)c2ccccc12 | 47 | n | n | n | n | n | n | n
CC(C)[C@H]1/C(=C/C2CC2)N2C(=O)C[C@H](c3ccccc3)N=C2N1C | n | x | x | x | x | x | x | x
CCOC(=O)[C@]12CCC=C1N(Cc1ccco1)C(=O)[C@H](CC(=O)NCc1ccc(OC)c(OC)c1)C2 | n | n | n | x | x | x | x | x
Cc1ccc(/C=C2\SC(=S)N(CCCC(=O)NC3CCCC3)C2=O)cc1 | 42 | 89 | n | n | n | n | n | n
COC(=O)c1ccc2nc(NC(=O)C(C)(C)C)sc2c1 | 66 | n | n | n | n | n | n | n
O=C(OC12CCCN(C1)/C(=C/c1ccncc1)C2)C1CCCCC1 (stereo not drawn) | 67 | n | x | x | x | x | n | n
CCN(CC)S(=O)(=O)c1ccc(/C=C/C(=O)Nc2cccc(F)c2)cc1 | 38 | n | n | n | n | n | n | n
Cn1cccc1[C@]1(O)C(=O)Nc2ccc(F)cc21 | n | n | x | x | x | x | x | x
O=C(N/N=C/c1sc(N2CCOCC2)nc1-c1ccccc1)c1cccc(S(=O)(=O)N2CCCC2)c1 | 38 | n | 86 | 65 | n | 76 | n | 67
C[C@H](O)[C@@H]1C(=O)N2CCc3c([nH]c4c(-c5ccccc5)cccc34)[C@@H]2C[C@@H]1N(C)C(=O)c1ccco1 | n | n | x | x | x | x | x | x
Cc1nn(Cc2ccc(C(=O)NC(C)(C)C)o2)c(C)c1Br | 48 | n | n | n | n | n | n | n
CC(=O)Nc1c(Br)cc2c(c1Br)C(=O)c1ccccc1-2 | n | n | n | n | n | n | x | x
CCOC(=O)c1cc2c(C)n(-c3ccc(C)cc3)c(C)c2ccc1=O | 41 | n | n | n | n | n | n | n
O=C(CCN1CCCC1=O)NC1CCCc2c1cnn2-c1ccccc1F (stereo not drawn) | n | n | n | n | n | n | x | x
O=C(Nc1cccc(S(=O)(=O)N2CCCC2)c1)c1ccco1 | n | n | n | n | n | n | x | x
COc1ccc(-c2noc(CCCC(=O)O)n2)cc1 | 82.8 | 76.5 | n | n | n | n | 81.3 | 80.0
CC(=O)c1cn(CCOc2ccc(F)cc2)c2ccccc12 | 47 | n | n | n | n | n | n | n
C=CCNc1cccc2c1S(=O)(=O)N[C@H](CC(C)C)CO2 | n | n | x | x | x | x | x | x
Cc1sc2ncnc(NCCc3ccc(S(N)(=O)=O)cc3)c2c1C | 66 | n | n | n | n | n | n | 61
O=C(Nc1cc(S(=O)(=O)N2CCCCC2)ccc1Cl)c1ccccc1NS(=O)(=O)c1ccc(F)cc1 | 47 | n | n | n | n | n | n | n
CN(C)c1cccc2c(S(=O)(=O)NCC3CCN(C(=O)C(=O)c4cccs4)CC3)cccc12 | n | n | x | x | x | x | x | x
SMILES | NR2F2 inh | SRC2 inh | LRH-1 inv ag | SRC1 inh | Gli-Sufu block | NCOA3 inh | VP16 Luc counter | COUP-TFII conf
O=C(Cc1c(Cl)cccc1Cl)OCC(=O)c1ccc[nH]1 | n | n | n | n | x | n | x | x
CC1C/C(=C/c2ccncc2)C(=O)/C(=C/c2ccncc2)C1 (stereo not drawn) | 87 | 74 | n | n | n | n | 82 | 97
C=C(C(=O)c1ccccc1)C(C)C(=C)C(=O)c1ccccc1 | 58 | n | n | n | n | n | 47 | 87
COc1ccc2cc3cc(C(=O)N4CCCCCC4)oc3nc2c1 | x | x | n | n | n | n | x | x
COc1cccc(CNC(=O)[C@H]2CCCN2C(=O)[C@H]2CCCN2C(=O)OC(C)(C)C)c1 | n | n | x | x | x | x | x | x
CC(=NNC(=S)Nc1ccccc1Cl)c1ccccn1 | 50.6 | n | 73.7 | 65.9 | 92.5 | 62.8 | n | n
COC(=O)[C@@H](Cc1ccccc1)N[C@H](/C=C/c1ccccc1)[C@@H](O)Cc1ccccc1 | n | n | x | x | x | x | x | x
CN1/C(=C\C(=O)C(F)F)C(C)(C)c2ccccc21 | n | n | n | n | n | n | x | x
CS(=O)(=O)c1ccc(C(=O)N2CCN(Cc3ccccc3)CC2)cc1 | n | n | n | n | n | n | x | x
CC(=O)c1ccc(S(=O)(=O)N2CCN(CCOc3ccc(Br)cc3)CC2)cc1 | 63.0 | n | n | n | n | n | n | 49.7
Fc1ccc(NC(=S)N2CCCN(c3ccc(C(F)(F)F)cn3)CC2)c(F)c1 | 63.6 | n | n | n | n | n | n | 63.5
COc1ccc(-c2noc(CCC(=O)O)n2)cc1 | n | n | n | n | n | n | x | x
CC(=O)c1cn(CC(=O)Nc2cccc(C)c2C)c2ccccc12 | n | n | n | n | n | n | x | x
O=C(Nc1ccccc1C(F)(F)F)OC1CC2CC1[C@H]1CCCCN1C2 (stereo partly drawn) | n | n | x | x | x | x | x | x
CC(CNC(=O)[C@@H](Cc1ccccc1)NC(=O)[C@H]1O[C@@H](n2ccc(=O)[nH]c2=O)[C@H](O)[C@@H]1O)c1ccccc1 (stereo partly drawn) | n | n | x | x | x | x | x | x
Cc1ccc(C(C)C)c(OCc2ccc(C(=O)N/N=C/c3ccc(C(=O)O)cc3)cc2)c1 | 40 | n | n | n | n | n | 24 | n
COc1ccc(N(C(=O)Cc2cccs2)C(C(=O)NC2CCCC2)c2ccncc2)cc1 (stereo not drawn) | n | n | n | n | n | n | x | x
O=C(c1cc(S(=O)(=O)N2CCN(c3ccccc3)CC2)ccc1Cl)N1CCCC(C(F)(F)F)C1 (stereo not drawn) | 46 | n | n | n | n | n | n | n
COc1ccc(CN(C)C(=O)/C=C/c2ccc(S(=O)(=O)N3CCCCCC3)cc2)cc1 | 38 | n | n | n | n | n | n | n
CC1(C)CC2CC(C)(CN2S(=O)(=O)c2ccc(C(=O)Nc3ccc(S(=O)(=O)N4CCOCC4)cc3)cc2)C1 (stereo not drawn) | 53 | n | n | n | x | n | n | 64
